We go through 22 molecules from PubChem BioAssay AID2783 (National Center for Advancing Translational Sciences (NCATS), 2010).

Records with an inconclusive call do not appear. Active and inactive are the calls of the source. Calls follow the shape of the dose curve; as a rule, active = well fitted inhibition curve with a large enough effect in the polarisation, with a control signal flat (not every such curve was filed as active); inconclusive = small, poorly fitted or top-dose-only effect, or effect the other way, or a change in a side signal; inactive = no such curve, though single readings can be large or run the other way; the % refers to the polarisation. Where a SMILES comes first, the peptide text is derived from it. Bridges are numbered along the chain shown (N, C = ends). [ ]: non-standard residue; d: D form. The star is where a group is joined. ξ: configuration not given here. Octanoyl(6-Me) = CCC(C)CCCCC(=O)*; ξThr(3R) = C[C@@H](O)C(N)C(=O)O; dDab = NCC[C@@H](N)C(=O)O; Dab = NCC[CH](N)C(=O)O
Potency is read from the fitted curve at half-maximal effect.

In the assay the target is Histone-lysine N-methyltransferase 2A (Homo sapiens) (UniProt Q03164). Description: Confirmation of Inhibitors Targeting the Menin-MLL Interaction in MLL Related Leukemias: Competition With Fluorescein Labeled MLL-derived Peptide. Conditions: Fluorescence polarization, fluorescein-MLL peptide displacement from menin. On the technique in general: In fluorescence polarisation assays a small probe gives low polarisation when free and higher when bound to something large.
Histone-lysine N-methyltransferase 2A (Homo sapiens), sequence (Q03164 whole entry, looked up): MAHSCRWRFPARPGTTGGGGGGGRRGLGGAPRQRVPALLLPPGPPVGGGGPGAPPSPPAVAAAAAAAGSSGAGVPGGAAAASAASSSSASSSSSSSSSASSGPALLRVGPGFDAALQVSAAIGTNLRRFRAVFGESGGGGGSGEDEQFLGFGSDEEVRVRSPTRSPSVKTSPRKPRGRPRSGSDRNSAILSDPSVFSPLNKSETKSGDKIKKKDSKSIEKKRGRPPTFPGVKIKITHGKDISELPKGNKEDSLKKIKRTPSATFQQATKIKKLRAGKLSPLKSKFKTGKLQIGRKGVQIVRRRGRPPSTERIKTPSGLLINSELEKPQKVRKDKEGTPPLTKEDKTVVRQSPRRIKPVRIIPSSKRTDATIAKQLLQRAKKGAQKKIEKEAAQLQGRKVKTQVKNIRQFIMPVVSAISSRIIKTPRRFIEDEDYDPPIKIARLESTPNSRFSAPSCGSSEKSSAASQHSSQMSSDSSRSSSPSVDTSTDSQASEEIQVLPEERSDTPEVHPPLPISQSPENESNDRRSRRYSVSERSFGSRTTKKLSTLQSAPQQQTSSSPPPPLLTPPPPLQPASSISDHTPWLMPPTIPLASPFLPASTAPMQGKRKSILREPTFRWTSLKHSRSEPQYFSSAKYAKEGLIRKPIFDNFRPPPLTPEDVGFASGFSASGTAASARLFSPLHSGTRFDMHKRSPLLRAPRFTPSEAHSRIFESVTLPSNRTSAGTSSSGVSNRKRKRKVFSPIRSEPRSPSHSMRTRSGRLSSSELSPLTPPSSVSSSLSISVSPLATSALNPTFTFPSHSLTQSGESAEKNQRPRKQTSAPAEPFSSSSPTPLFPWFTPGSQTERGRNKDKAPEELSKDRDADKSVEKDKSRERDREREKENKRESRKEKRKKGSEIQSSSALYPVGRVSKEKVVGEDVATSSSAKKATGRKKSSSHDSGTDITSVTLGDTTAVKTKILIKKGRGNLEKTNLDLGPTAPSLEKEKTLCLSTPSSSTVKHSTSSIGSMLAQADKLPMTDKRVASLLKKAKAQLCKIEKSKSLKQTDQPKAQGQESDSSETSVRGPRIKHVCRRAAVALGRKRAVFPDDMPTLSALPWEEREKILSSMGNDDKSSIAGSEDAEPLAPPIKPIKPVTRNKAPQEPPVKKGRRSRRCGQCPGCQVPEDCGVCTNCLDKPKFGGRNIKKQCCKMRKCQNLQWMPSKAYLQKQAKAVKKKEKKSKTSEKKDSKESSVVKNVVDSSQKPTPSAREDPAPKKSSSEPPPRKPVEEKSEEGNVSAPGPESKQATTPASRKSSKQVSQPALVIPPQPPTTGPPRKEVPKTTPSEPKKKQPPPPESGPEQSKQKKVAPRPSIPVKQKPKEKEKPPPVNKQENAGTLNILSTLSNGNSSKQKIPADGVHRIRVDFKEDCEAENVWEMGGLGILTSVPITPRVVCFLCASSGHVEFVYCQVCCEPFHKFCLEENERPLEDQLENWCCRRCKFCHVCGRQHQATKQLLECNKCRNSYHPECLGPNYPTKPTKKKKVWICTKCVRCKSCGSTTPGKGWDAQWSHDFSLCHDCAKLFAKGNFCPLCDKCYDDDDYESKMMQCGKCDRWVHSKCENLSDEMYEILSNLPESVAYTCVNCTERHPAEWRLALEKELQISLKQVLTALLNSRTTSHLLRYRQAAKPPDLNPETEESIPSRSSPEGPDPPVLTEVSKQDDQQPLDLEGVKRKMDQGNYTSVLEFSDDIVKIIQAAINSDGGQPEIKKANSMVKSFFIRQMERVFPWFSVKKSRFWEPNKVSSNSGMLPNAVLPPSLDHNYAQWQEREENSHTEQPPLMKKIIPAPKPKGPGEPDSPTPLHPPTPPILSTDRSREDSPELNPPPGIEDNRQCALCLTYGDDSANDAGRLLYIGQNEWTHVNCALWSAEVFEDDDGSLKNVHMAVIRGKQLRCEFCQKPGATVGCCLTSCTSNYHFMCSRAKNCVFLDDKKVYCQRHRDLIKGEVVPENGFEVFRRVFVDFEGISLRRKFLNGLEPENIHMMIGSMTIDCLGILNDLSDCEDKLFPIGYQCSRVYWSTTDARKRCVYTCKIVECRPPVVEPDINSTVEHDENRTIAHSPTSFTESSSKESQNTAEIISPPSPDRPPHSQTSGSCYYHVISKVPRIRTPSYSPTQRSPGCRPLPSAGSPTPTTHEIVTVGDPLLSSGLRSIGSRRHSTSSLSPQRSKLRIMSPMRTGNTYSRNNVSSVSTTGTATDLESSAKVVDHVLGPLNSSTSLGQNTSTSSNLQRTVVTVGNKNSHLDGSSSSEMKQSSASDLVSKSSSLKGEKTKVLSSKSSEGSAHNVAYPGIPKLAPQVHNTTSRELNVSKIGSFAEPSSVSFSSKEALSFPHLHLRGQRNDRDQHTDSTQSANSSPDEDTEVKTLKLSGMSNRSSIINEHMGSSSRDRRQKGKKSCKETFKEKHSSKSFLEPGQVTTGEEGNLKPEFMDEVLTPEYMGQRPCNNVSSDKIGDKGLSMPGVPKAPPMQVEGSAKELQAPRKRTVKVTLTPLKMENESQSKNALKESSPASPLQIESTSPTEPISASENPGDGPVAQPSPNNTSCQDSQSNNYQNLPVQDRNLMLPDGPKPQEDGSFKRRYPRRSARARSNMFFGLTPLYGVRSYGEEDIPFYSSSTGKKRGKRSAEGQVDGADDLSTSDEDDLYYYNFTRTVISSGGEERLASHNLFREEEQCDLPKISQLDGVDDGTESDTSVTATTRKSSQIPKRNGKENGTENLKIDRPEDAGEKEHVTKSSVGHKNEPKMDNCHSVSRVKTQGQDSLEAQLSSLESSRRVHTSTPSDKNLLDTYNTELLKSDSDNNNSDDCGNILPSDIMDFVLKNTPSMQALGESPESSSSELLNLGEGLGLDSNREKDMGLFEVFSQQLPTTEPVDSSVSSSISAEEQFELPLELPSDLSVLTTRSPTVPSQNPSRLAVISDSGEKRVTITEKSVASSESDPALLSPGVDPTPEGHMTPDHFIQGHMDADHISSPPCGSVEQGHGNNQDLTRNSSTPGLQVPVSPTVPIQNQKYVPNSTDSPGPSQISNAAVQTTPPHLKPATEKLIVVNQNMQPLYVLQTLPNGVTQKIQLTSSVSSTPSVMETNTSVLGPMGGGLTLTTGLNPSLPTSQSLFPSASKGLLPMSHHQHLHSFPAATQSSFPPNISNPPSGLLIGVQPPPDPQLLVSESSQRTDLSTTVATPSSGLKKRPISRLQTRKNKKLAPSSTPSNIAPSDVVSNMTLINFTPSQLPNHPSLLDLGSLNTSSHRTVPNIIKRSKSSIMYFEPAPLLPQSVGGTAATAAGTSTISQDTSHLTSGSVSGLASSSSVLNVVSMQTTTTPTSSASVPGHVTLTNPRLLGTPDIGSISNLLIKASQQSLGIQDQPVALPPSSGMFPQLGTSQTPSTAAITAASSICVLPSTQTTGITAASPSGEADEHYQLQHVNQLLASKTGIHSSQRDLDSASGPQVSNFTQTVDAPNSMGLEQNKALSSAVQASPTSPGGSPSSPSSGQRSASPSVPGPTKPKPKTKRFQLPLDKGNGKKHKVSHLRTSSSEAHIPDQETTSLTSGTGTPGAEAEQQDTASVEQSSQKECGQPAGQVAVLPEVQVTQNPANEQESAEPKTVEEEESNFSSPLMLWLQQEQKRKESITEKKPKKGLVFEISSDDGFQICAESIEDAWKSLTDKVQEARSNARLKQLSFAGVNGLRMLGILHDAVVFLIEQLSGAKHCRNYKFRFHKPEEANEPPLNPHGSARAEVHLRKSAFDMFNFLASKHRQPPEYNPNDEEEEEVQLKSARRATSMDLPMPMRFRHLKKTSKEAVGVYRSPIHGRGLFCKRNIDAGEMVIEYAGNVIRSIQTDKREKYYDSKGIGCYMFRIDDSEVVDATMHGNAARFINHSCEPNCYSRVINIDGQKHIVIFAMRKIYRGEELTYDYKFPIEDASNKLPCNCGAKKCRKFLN
With `COc1ccccc1NS(=O)(=O)c1cc(N2Cc3ccccc3C2=N)ccc1N1CCOCC1`, the Potency is 71 µM (active). For `NC(=NCCCCCCN=C(N)/N=C(\N)Nc1ccc(Cl)cc1)/N=C(\N)Nc1ccc(Cl)cc1`, the Potency was 141 µM (active). `CCc1cc2c(N3CCN(C(=O)c4ccco4)CC3)ncnc2s1`: the Potency is 63.1 µM (active).

With `CCC(c1nnnn1Cc1ccc(F)cc1)N1CCN(C2CCCCC2)CC1` (configuration not stated), the Potency was 126 µM (active).

In the case of `CCC(C)CCCCC(=O)N[C@@H](CCN)C(=O)N[C@H](C(=O)N[C@@H](CCN)C(=O)N[C@H]1CCNC(=O)C([C@@H](C)O)NC(=O)[C@@H](CCN)NC(=O)[C@H](CCN)NC(=O)[C@H](CC(C)C)NC(=O)[C@@H](CC(C)C)NC(=O)[C@H](CCN)NC1=O)[C@@H](C)O` (stereo partly drawn) ({Octanoyl(6-Me)}-[Dab]T[Dab][Dab][Dab][dL]L[Dab][dDab][ξThr(3R)]; lactam 4-C), the Potency is 12.6 µM (active). For `COc1ccc(Cn2nnnc2C(c2ccc3ncccc3c2)N2CCN(C3CCCCC3)CC2)cc1` (configuration not stated), the Potency is 200 µM (active).

Turning to `Cc1cc2c(N)cccc2nn1`, the Potency is 141 µM (active).

`CCOc1cc(CNCCc2ccc(S(N)(=O)=O)cc2)ccc1OCc1ccccc1`: the Potency is 126 µM (active). `Cc1sc2ncnc(NC3CCN(Cc4ccccc4)CC3)c2c1C`: the Potency was 63.1 µM (active).

Consider `COC(=O)[C@H](C)NC(=O)c1cc2c(cn1)[nH]c1ccccc12`, for which the Potency is 50.2 µM (active).

For `CNC[C@H](CC1CCCCC1)NC[C@H](Cc1ccccc1)NCCC12CC3CC(CC(C3)C1)C2`, the Potency was 79.4 µM (active).

Take `CC(=O)NC1C(=O)N(CCN2CCOCC2)c2ccc(C)cc21` (configuration not stated): the Potency is 79.6 µM (active). For `CCCC[n+]1c2ccccc2cc2ccccc21` the value was 63.2 µM (active). For `CCCC(c1nnnn1Cc1ccco1)N1CCN(C2CCCC2)CC1` (configuration not stated) the value was 126 µM (active). `NC(=O)[C@@H]1CCCNc2c(I)cc([N+](=O)[O-])cc2C(=O)N[C@@H](CCCN=C(N)N)C(=O)N[C@@H](CCCN=C(N)N)C(=O)N1`: the Potency was 251 µM (active). `CC1(C)CN=C(N2CCN(c3ncnc4sc5c(c34)CCCC5)CC2)S1`: the Potency is 22.4 µM (active).

Turning to `CCC[n+]1c2ccccc2cc2ccccc21`, the Potency is 63.2 µM (active). Turning to `CCC(C)CCCCC(=O)NC(CCN)C(=O)NC(C(=O)NC(CCN)C(=O)NC1CCNC(=O)C(C(C)O)NC(=O)C(CCN)NC(=O)C(CCN)NC(=O)C(CC(C)C)NC(=O)C(Cc2ccccc2)NC(=O)C(CCN)NC1=O)C(C)O` (configuration not stated) ({Octanoyl(6-Me)}-[Dab]T[Dab][Dab][Dab]FL[Dab][Dab]T; lactam 4-C; configuration not given here), the Potency was 10 µM (active). Regarding `C[C@H](NC(=O)c1cc2c(cn1)[nH]c1ccccc12)C(=O)O`, the Potency was 71 µM (active). For `O=C(C[N+]12CC[N+](CC(=O)c3ccc(F)cc3)(CC1)CC2)c1ccc(F)cc1` the value was 79.4 µM (active).

`N=C1c2ccccc2CN1c1ccc(N2CCOCC2)c(S(=O)(=O)Nc2ccc(Cl)cc2)c1`: the Potency is 71 µM (active). For `c1cc(CN2CCCNCCNCCCNCC2)ccc1CN1CCCNCCNCCCNCC1`, the Potency is 31.6 µM (active).
